Bioassay records as filed in PubChem BioAssay.
Rows were chosen to be rich in hits. Some 1.6% of all compounds tested hit in one or more screens of this group.
Yeast superoxide = lowers age-related superoxide in aged yeast cells | superoxide response (% of plate mean), % at 10 µM | hit rate 0.18% among 330,000 | S. cerevisiae aged cells, superoxide DHE fluorescence; stronger effect = lower value;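 active means superoxide response under a set limit, about three screen SD below normal, cut at about 65% in these data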;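 further: yeast aged for seven days with compound at 30 °C before DHE staining; 100% = average MFI of all compound-treated wells on the plate with controls excluded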
Efflux pump inh = blocks antifungal efflux pumps in multiplex yeast assay; hit rate 0.44% among 330,000; inhibition, % at 10 µM; S. cerevisiae Candida pump triplex, Nile Red efflux; AID 485275;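 active means plate passing quality check with inhibition over a set limit, or well fluorescence over plate mean plus 4 SD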;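 further: Nile Red retained in pooled yeast measured as flow cytometry median fluorescence; 0% = buffer negative control and 100% = Enniatin B positive control; higher means more Nile Red kept so more efflux inhibition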
GRK2 aptamer HTS = inhibitors of human GRK2 displacing RNA aptamer | inhibition of aptamer binding, % at 10 µM | bead flow cytometry, FAM-aptamer displacement from GRK2 | hit rate 0.59% among 330,000 | P25098;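 active means inhibition of aptamer binding above 40%, roughly 3 SD of noise, on plates passing a quality check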;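 further: median bead fluorescence of bound FAM aptamer so fluorescent compounds give negative values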
Target sequence (P25098 whole entry, looked up): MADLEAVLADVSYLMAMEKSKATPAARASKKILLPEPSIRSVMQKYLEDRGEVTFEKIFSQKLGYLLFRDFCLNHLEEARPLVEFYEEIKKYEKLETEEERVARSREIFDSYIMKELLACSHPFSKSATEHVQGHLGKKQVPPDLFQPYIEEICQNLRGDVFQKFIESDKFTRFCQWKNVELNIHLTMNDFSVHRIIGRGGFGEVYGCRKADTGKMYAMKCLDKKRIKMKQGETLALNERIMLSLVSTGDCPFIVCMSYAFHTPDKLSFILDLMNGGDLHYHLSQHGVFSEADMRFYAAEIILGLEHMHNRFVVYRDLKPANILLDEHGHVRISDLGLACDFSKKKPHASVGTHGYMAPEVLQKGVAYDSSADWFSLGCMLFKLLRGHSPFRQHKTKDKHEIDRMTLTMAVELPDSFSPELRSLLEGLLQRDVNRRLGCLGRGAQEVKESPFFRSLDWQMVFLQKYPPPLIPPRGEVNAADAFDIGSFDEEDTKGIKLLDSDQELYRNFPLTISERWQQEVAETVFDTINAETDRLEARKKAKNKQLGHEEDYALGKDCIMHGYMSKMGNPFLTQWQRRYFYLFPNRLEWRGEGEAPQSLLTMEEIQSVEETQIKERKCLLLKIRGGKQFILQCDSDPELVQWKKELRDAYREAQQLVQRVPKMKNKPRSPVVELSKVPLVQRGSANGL
ATG4B inhibitor = ATG4B (human) cysteine protease inhibition. ATG4B cleavage of LC3-PLA2, NBD-HPC fluorescence, 1 h. inhibition, % at 8.33 µM. hit rate 0.51% among 340,000. AID 504462; in the data active means inhibition above about 40%
GRK2 CP1 = confirmation of human GRK2 inhibitors displacing RNA aptamer. shares compounds with GRK2 aptamer HTS. bead-bound GRK2, FAM-aptamer displacement, flow cytometry. aptamer displacement, % at 10 µM. hit rate 4% among 2,000. AID 504451;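 active means aptamer displacement above 40%, near three times the noise of non-fluorescent compounds, on plates passing quality checks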;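 further: negative values mostly reflect intrinsic compound fluorescence rather than true enhancement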
Aptamer quench = quenches fluorescent RNA aptamer, GRK2 hit artifact. shares compounds with GRK2 aptamer HTS. Fluorescent RNA aptamer beads, quenching, flow cytometry; stronger effect = higher value. fluorescence change (kMESF span), kMESF (no concentration beside the values). 110 tested, under 10 active. AID 504521;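 active means compounds whose bead fluorescence drops by more than 37 kMESF across the dose range, marking them as dye quenchers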
FAM quench CP1 = counter-screen for GRK2 aptamer inhibitors: fluorescent aptamer quenchers. shares compounds with GRK2 aptamer HTS. Carboxyfluorescein RNA aptamer on beads, flow cytometry quenching; stronger effect = lower value. fluorescence response (% of DMSO), % at 10 µM. 2,000 tested, under 10 active;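 active means compounds that quench the bead-bound fluorescent RNA probe, cutting fluorescence to under half of the solvent control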;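 further: counterscreen run without GRK2 so only probe quenching by compound is measured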
GRK2 CP2 = human GRK2 inhibition confirmation, cherry pick 2. shares compounds with GRK2 aptamer HTS. 360 tested, under 10 active. bead-bound GRK2, FAM-aptamer displacement, flow cytometry. inhibition of aptamer binding, % at 10 µM. AID 504782;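 active means inhibition of aptamer binding above 40%, about triple the noise seen with nonglowing compounds, on plates passing quality control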;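 further: negative values mostly come from compounds that fluoresce themselves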
FAM quench CP2 = aptamer fluorescence quenching in GRK2 counter-screen; shares compounds with GRK2 aptamer HTS; carboxyfluorescein RNA aptamer beads, flow cytometry quenching; stronger effect = lower value; fluorescence response vs DMSO, % at 10 µM; 360 tested, under 10 active; AID 588494;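 active means response vs DMSO under 50%, meaning signal dropped by over half, treated as fluorescence quencher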;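 further: labelled aptamer on streptavidin beads without GRK2 as a quench counter-screen; 100% = bead fluorescence of DMSO wells and lower means quenching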
Starred values were filed as active, the others as inactive; / = no result given.

SMILES	Yeast superoxide	Efflux pump inh	GRK2 aptamer HTS	ATG4B inhibitor	GRK2 CP1	FAM quench CP1	others
CC(C)(C)c1ccc(C(=O)NN2C(=O)CSC2=S)cc1	97.3	-0.1	55.0*	-4.6	-4.5	98.4
CSc1ccccc1NC(=O)N1CCCC(C(=O)c2ccc3c(c2)OCO3)C1 (configuration not stated)	90.6	0.1	95.0*	2.6	-1.0	95.7
C=CCNC(=S)NNC(=O)C(CCCC)CC(O)COCC(C)C (configuration not stated)	96.0	0.0	45.0*	-3.7	3.6	101.2
CN(C)c1ccc(-n2cccc2)cc1	107.6	0.0	0.0	-2.8	/	/	GRK2 CP2=-6.9;FAM quench CP2=102.0
CCOc1ccc(CCNC(=O)Nc2cccc(OC)c2)cc1OCC	79.2	-0.2	41.0*	7.0	/	/	GRK2 CP2=-7.6;FAM quench CP2=98.0
Cn1c(CSCc2ccccc2)nnc1SCC(=O)Nc1ccc(C(=O)O)cc1	88.7	0.2	4.0	-3.5	/	/
O=C(C1CC(=O)N(C2CCCCC2)C1)N1CCc2ccccc21 (configuration not stated)	80.1	-0.1	0.0	-10.2	/	/
O=C(COC(=O)c1ccc(OC(F)(F)F)cc1)Nc1ncccn1	98.0	0.0	41.0*	1.8	2.7	94.2
Fc1ccc(NC(=S)Nc2cccnc2)c(F)c1F	107.5	0.0	1.0	3.8	/	/
CCC(=O)Oc1ccc2c(C)cc(=O)oc2c1C(=O)CC	96.9	0.1	100.0*	-6.2	2.8	101.2
COC(=O)[C@@H]1C(c2c(OC)cc(OC)cc2OC)=NO[C@H]1C(=O)OC	100.3	-0.3	0.0	0.2	/	/	GRK2 CP2=-1.6;FAM quench CP2=99.0
CCc1nnc(NC(=O)CSc2nnc(-c3ccc(O)cc3)n2C)s1	88.0	0.0	37.0	-3.1	-4.6	101.7
Cc1ccc(C(=O)CSc2nc3ccccc3c(=O)[nH]2)cc1C	102.1	0.9	61.0*	-13.1	3.4	103.2
CC(C)Oc1ccc(NC(N)=O)cc1	103.5	0.0	89.0*	-7.0	-2.2	101.7
CCOC(=O)CSc1nnc(CSc2nc3sc4c(c3c(=O)[nH]2)CCC4)n1C	90.8	-0.1	67.0*	2.9	0.9	101.1
CNC(=O)c1c(NC(=O)CCS(=O)(=O)c2ccccc2)sc2c1CCN(C(=O)OC)C2	82.6	0.0	30.0	0.8	/	/	GRK2 CP2=12.7;FAM quench CP2=104.0
CCOC(=O)c1cccc(NC(=O)CNC(=O)C2CCCCC2)c1	115.6	0.1	54.0*	-2.8	-0.9	96.5
O=C(c1ccco1)N1CCN(Cc2cccc3ccccc23)CC1	94.8	-0.2	0.0	2.7	/	/
CCCCc1nnc(NC(=O)CCS(=O)(=O)c2ccc(Cl)cc2)s1	98.4	0.1	3.0	8.5	1.0	92.3
COc1ccc(S(=O)(=O)NCCc2c[nH]c3ccc(C)cc23)cc1	102.1	0.0	0.0	7.0	/	/
Cc1ccc2cc(CCNC(=O)C(=O)c3c[nH]c4ccccc34)c(=O)[nH]c2c1	101.8	0.0	71.0*	-22.2	16.9	97.7
NC(=S)N/N=C/c1ccccc1	99.7	1.5	5.0	-0.2	/	/
CCOC(=O)C1CCN(C(=O)Nc2ccc3nc(-c4ccco4)c(-c4ccco4)nc3c2)CC1	91.6	0.1	38.0	3.1	/	/
COc1cccc(N2CCN(c3ccc4nnc(CCC(=O)Nc5cccc(C(C)=O)c5)n4n3)CC2)c1	141.1	-0.1	0.0	-4.1	/	/
COc1cc(-c2cc(C(=O)Nc3cccc(C(C)=O)c3)c3ccccc3n2)cc(OC)c1OC	102.2	2.4	0.0	-10.0	/	/
SMILES	Yeast superoxide	Efflux pump inh	GRK2 aptamer HTS	ATG4B inhibitor	GRK2 CP1	FAM quench CP1	others
O=C(NCCc1ccccc1)C1CC(=O)N(C2CCCCC2)C1 (configuration not stated)	106.2	0.0	0.0	-9.7	/	/
Cc1c(C(C)C[C@H](C)O)oc(=O)c2c1Oc1c(C)c(C(C)C[C@H](C)O)oc(=O)c1C2 (some centres not stated)	97.8	-0.1	0.0	1.2	/	/
CCc1nnc(NC(=O)C(c2ccccc2)c2ccccc2)s1	91.1	-0.1	1.0	4.7	/	/
CCOc1ncccc1C(=O)N1CCN(C(=O)c2ccccc2)CC1	108.9	0.1	2.0	3.7	/	/
NNC(=S)Nc1cccc(-c2n[nH]c(=S)o2)c1	101.3	-0.1	3.0	-9.2	/	/
Cc1oc(-c2cccc3ccccc23)nc1CN1CCC[C@H]1CO	97.5	-0.2	0.0	18.4	/	/
CC(=O)Oc1ccc(N(C(C)=O)S(=O)(=O)c2ccc(C)cc2)c2ccccc12	96.8	0.1	1.0	-8.4	/	/
O=C(O)c1cccc(-n2cccc2/C=N/O)c1	97.4	-0.1	54.0*	-11.6	33.9	99.1	GRK2 CP2=25.5;FAM quench CP2=100.0
Cc1cccc(C)c1NC(=S)NNc1ncc(C(F)(F)F)cc1Cl	102.6	0.2	48.0*	-3.6	-0.9	99.0
COc1ccc(CN(C)C(=O)c2cccc(S(=O)(=O)N3CCCc4ccccc43)c2)c(OC)c1OC	/	/	/	-18.6	-31.8	98.8
Cc1c(NS(=O)(=O)c2ccc3[nH]c(=O)[nH]c3c2)c(=O)n(-c2ccccc2)n1C	92.8	-0.1	75.0*	2.4	1.1	106.4
CC(C)=NN1C(c2nonc2N)=NOC1(C)C	105.5	0.0	39.0	-9.2	-4.1	104.3
CC(=O)c1ccc(OCCCC(=O)Nc2cccc(S(=O)(=O)N3CCCCCC3)c2)cc1	119.2	0.0	0.0	-3.1	/	/
COc1ccc([C@H]2CC(=O)C=C(c3ccc(OC)cc3OC)C2)cc1	96.6	-0.4	4.0	4.7	/	/
CC(C(=O)Nc1ccon1)N1C(=O)c2ccccc2S1(=O)=O (configuration not stated)	114.3	0.3	95.0*	-2.1	-1.4	96.2
Cc1c(N=NC2=C(O)CCCC2=O)c(=O)n(-c2ccccc2)n1C	98.2	-0.3	1.0	-1.9	/	/
CCOc1cc(NC(=O)C2CC2)c(OCC)cc1NC(=O)c1cccc(F)c1	105.4	-0.3	1.0	13.2	/	/
COc1ccc2[nH]cc(CCNC(=O)COc3ccc4ccc(=O)oc4c3)c2c1	101.3	-0.1	3.0	-19.6	/	/
COc1cc2c(cc1OC)C(c1ccsc1)CC(=O)N2 (configuration not stated)	108.5	0.0	3.0	-7.4	/	/
